Source: PubChem BioAssay (NCATS)
Results filed as inconclusive are left out. Values without a mark were called inactive. The source made the active and inactive calls. Calls follow the shape of the dose curve; as a rule, active = well fitted curve in the direction sought with a large enough effect; inconclusive = small, poorly fitted or top-dose-only effect, or another doubt; inactive = no such curve, though single readings can be large or run the other way.

Experiment: qHTS for differential inhibitors of proliferation of Plasmodium falciparum line D10 (AID 1877);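 also: parasites grown with compound for 72 h before DNA staining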;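 as to activity change, negative = inhibition: plate controls were vehicle wells for no effect and reference inhibitor wells for full effect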
Details: series mostly up to 28.7 µM; activity change, negative = inhibition: at the top concentration
Potency is read from the fitted curve at half-maximal effect.

Compound	Potency	activity change, negative = inhibition [%]
COc1ccccc1N1CCN(CCCCNC(=O)c2ccc3ccccc3c2)CC1	10 µM (active)	–
COc1ccc(NC(=O)c2ccc(-c3ccc(-c4noc(C)n4)cc3C)cc2)cc1N1CCN(C)CC1	2.51 µM (active)	–
COC(=O)C(N)Cc1ccc(Cl)cc1 (configuration not stated)	–	-10.3
O[Si](CCCN1CCCCC1)(c1ccc(F)cc1)C1CCCCC1 (configuration not stated)	0.0282 µM (active)	–
Cn1ccnc1	–	3.83
Cn1cc(C(F)(F)F)nc1-c1ccc(OCC(O)CNCCOc2ccc(O)c(C(N)=O)c2)cc1 (configuration not stated)	3.16 µM (active)	–
NCC(O)C1CCCCCCC1 (configuration not stated)	–	-8.53
N[C@@H](CS(=O)O)C(=O)O	–	-3.38
Oc1ccc(Cn2cc[nH]c2=S)cc1	–	-11.7
N#CC(=C(\N)Sc1ccccc1N)/C(C#N)=C(/N)Sc1ccccc1N	2 µM (active)	–
CC(C)NCC(O)COc1ccc(CC(N)=O)cc1 (configuration not stated)	–	1.62
CCC1(O)CC2CN(CCc3c([nH]c4ccccc34)[C@@](C(=O)OC)(c3cc4c(cc3OC)N(C)C3[C@]45CCN4CC=C[C@@](CC)([C@@H](OC(C)=O)[C@]3(O)C(=O)OC)[C@H]45)C2)C1 (some centres not stated)	5.01 µM (active)	–
O=C(O)/C=C/c1ccc(O)c(O)c1	–	-14.6
CCCCCCN(CCCCCC)C(=O)Cc1c(-c2ccc(F)cc2)[nH]c2ccccc12	12.6 µM (active)	–
CCCCCCCCCCCCCCCCCCOC[C@H](COP(=O)([O-])OCC[N+](C)(C)C)OC	–	9.19
CCCN(CCc1ccccc1)C1CCc2c(O)cccc2C1 (configuration not stated)	5.01 µM (active)	–
COc1ccc(-c2ccc(N)[n+](CCCC(=O)O)n2)cc1	–	-21.3
N[C@H](C(=O)O)[C@H]1C[C@@H]1C(=O)O	–	-8.27
CCCCCCCCCC(=O)NC(CN1CCOCC1)[C@H](O)c1ccccc1 (some centres not stated)	12.6 µM (active)	–

Compound	Potency	activity change, negative = inhibition [%]
N=C(N)c1ccc(OCCCCCOc2ccc(C(=N)N)cc2)cc1 (tested in a mixture with another compound)	0.199 µM (active)	–
CN(C)C(=O)/N=N/C(=O)N(C)C	–	-3.85
CCCCCCCCCCCCCCSCC(=O)O	–	-9.19
C=CC[C@H](N)C(=O)O	–	-20.7
CN(C)S(=O)(=O)c1ccc2c(c1)/C(=C/c1cc3c([nH]1)CCCC3)C(=O)N2	3.55 µM (active)	–
CCCCC[C@H](CC(=O)NO)C(=O)N[C@H](C(=O)N1CCC[C@H]1CO)C(C)C	1.58 µM (active)	–
CCCCS(=N)(=O)CC[C@H](N)C(=O)O (some centres not stated)	–	-18.3
Nc1ncnc2c1c(-c1ccc(Oc3ccccc3)cc1)cn2C1CCCC1	12.6 µM (active)	–
Cc1ccc([N+](=O)[O-])cc1S(=O)(=O)N(C)C	inactive	–
COc1ccc2c(c1)CCC1C2CC[C@@]2(C)C1CC[C@@H]2NCCCCCCN1C(=O)C=CC1=O (some centres not stated)	–	-2.95
CC(C)(C)c1cc(/C=C(\C#N)C(N)=S)cc(C(C)(C)C)c1O	8.91 µM (active)	–
CN1C2CCC1CC(OC(c1ccccc1)c1ccccc1)C2 (configuration not stated)	7.08 µM (active)	–
CC(N)(Cc1ccc(O)cc1)C(=O)O (configuration not stated)	–	-6.92
C=CCN1CCc2cc(O)c(O)cc2C(c2ccccc2)C1 (configuration not stated)	11.2 µM (active)	–
CC(N)=O	–	-10
CCN(c1nc(N)c(C(=O)N=C(N)N)nc1Cl)C(C)C	11.2 µM (active)	–
[Li+]	–	-11.2
NCCC1CCCC(CCN)N1 (configuration not stated)	–	-11.7
